Compounds with a hit are over-represented: about 3.2% of the library has one in this group of screens.
MEKK2wt PB1 HTS: modulators of MEK5 binding to wildtype MEKK2, primary screen, biochemical, multiplex bead flow cytometry, Alexa488-MEK5 | Alexa488-MEK5 binding to MEKK2 WT; actives lie on both sides | binding response (% of control), % at 10 µM | AID 1531, 2009 | Mitogen-activated protein kinase kinase kinase 2 (Homo sapiens), Q9Y2U5 | hit rate 1.1% among 290,000; in the data active means binding response below about 67% or above about 130%
NRP1-CendR mod: modulators of CendR peptide binding to NRP-1, primary screen, biochemical, fluorescence polarization, uHTS; Neuropilin-1 (Homo sapiens), O14786; FAM-RPARPAR peptide binding to NRP-1; inhibition, % at 25 µM; hit rate 0.85% among 360,000;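 active means inhibition or corrected inhibition above about 18%, plus a signal ratio from 0.5 to 1.5, limit read from the data, passing the limit was not always enough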
SKN-1 inh: suppressors of acrylamide-induced Pgst-4::GFP reporter in worms, primary screen, SKN-1 inhibitor project, whole organism, uHTS, GFP/RFP fluorescence ratio, strain VP596. C. elegans VP596 Pgst-4::GFP/RFP ratio, 24 h. inhibition, % at 21.8 µM. hit rate 0.49% among 360,000;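 active means interference check ratio from 0.5 to 1.5 plus GFP to RFP signal ratio inhibition reaching or exceeding a fixed threshold, cut at about 30% in these data, passing the limit was not always enough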
MEKK3 PB1 HTS: modulators of MEKK3-MEK5 PB1 binding, primary screen, biochemical, wildtype MEKK3, multiplex bead flow cytometry, Alexa488-MEK5; Mitogen-activated protein kinase kinase kinase 3 (Homo sapiens), Q99759; bead-based flow cytometry, Alexa488-MEK5 binding to MEKK3; actives lie on both sides; 0 = blocked by unlabeled MEK5, 100 = vehicle; binding response (% of control), % at 10 µM; hit rate 1.4% among 290,000;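 active means binding response more than 3 SD above or below the average of its plate-row segment, actives on both sides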;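 further: Alexa488 bead fluorescence after subtracting the streptavidin-only scavenger bead signal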
Target sequence (Q99759 whole entry, looked up): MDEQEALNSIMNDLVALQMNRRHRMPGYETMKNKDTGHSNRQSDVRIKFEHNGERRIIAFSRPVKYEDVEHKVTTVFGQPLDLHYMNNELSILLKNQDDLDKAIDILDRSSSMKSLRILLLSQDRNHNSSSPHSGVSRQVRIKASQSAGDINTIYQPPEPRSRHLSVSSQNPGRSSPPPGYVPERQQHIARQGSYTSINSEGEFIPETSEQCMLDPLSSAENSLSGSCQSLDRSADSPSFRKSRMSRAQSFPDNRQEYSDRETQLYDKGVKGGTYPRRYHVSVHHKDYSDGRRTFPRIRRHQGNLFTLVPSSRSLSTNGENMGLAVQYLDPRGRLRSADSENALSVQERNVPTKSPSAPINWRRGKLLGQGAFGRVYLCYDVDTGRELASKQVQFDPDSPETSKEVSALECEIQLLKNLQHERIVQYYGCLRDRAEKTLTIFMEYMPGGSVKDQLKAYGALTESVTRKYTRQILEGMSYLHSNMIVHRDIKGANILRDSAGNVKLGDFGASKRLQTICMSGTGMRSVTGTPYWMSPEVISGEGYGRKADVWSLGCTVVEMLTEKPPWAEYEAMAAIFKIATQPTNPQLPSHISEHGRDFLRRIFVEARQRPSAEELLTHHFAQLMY
MEKK2 mut-MEK5: MEK5 binding signal on mutant MEKK2 PB1, primary screen, biochemical, multiplex bead flow cytometry, Alexa488-MEK5; Alexa488-MEK5 binding to MEKK2 mutant; hit rate 0.35% among 290,000; percent response, % at 10 µM; in the data active means percent response above about 24%, passing the limit was not always enough
MEKK2wt confirm: modulators of MEK5 binding to wildtype MEKK2, confirmation, biochemical, single concentration, multiplex bead flow cytometry; binding response (% of control), % at 10 µM; AID 1892, 2009; hit rate 2.4% among 5,900; shares compounds with MEKK3 PB1 HTS; Alexa488-MEK5 binding to MEKK2 WT; actives lie on both sides; in the data active means binding response below about 16% or above about 210%; inactive means in between
MEKK2mut confirm: mutant MEKK2 PB1-MEK5 binding signal retest – biochemical, single concentration, multiplex bead flow cytometry, confirmation; Alexa488-MEK5 binding to MEKK2 mutant; shares compounds with MEKK3 PB1 HTS; percent response, % at 10 µM; hit rate 2% among 5,900; in the data active means percent response mostly above about 71%, no sharp cut-off; inactive means mostly below about 38%;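 further: higher means compound restores mutant binding toward wildtype level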
MEKK3 confirm: MEKK3 wild-type PB1 binding to MEK5, inhibitors, confirmation, biochemical, bead multiplex flow cytometry, single concentration, wildtype. shares compounds with MEKK3 PB1 HTS. Alexa488-MEK5 binding to MEKK3; active compounds read low. binding response (% of control), % at 10 µM. hit rate 1.8% among 5,900. AID 1894, 2009;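 active means binding response below 72% of control, or above a set upper limit, though filed actives all read lower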;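 further: lower values mean stronger disruption of MEK5 binding to MEKK3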
Numbers stand for hits; n = inactive; x = no result shown; [ ] = dose if it differs, or a comment.

SMILES | MEKK2wt PB1 HTS | NRP1-CendR mod | SKN-1 inh | MEKK3 PB1 HTS | MEKK2 mut-MEK5 | MEKK2wt confirm | MEKK2mut confirm | MEKK3 confirm
CCOC(=O)c1c(-c2ccccc2)oc2ccc(OCC(=O)NNC(=O)CCC(=O)O)cc12 | 9.0[inhibitor] | n | n | 5.0[inhibitor] | n | n | n | n
Cc1ccc2nc(-c3ccc(NC(=S)NC4CC(C)(C)NC(C)(C)C4)cc3)sc2c1 | 235 | n | 84 | n | 74 | 218 | 90 | n
NNC(=O)c1oc2ccccc2c1-n1cccc1 | n | n | n | 143 | n | n | n | n
O=C(Nc1cccc(Cl)c1)Nc1cccc(Cl)c1 | 161 | n | n | n | n | n | n | n
COc1ccc(CC(=O)Oc2ccc(Cl)cc2Br)cc1S(=O)(=O)N1CCOCC1 | x | n | n | x | x | x | x | x
CCCOc1ccc(C(=O)NCCC(=O)NCCCC(=O)O)cc1 | n | n | n | 130 | n | n | n | n
CCOc1ccc(CN2CCN(Cc3cccc4nonc34)CC2CCO)cc1 (stereo not drawn) | n | n | n | n | n | x | x | x
O=C(O)C1Nc2c(cccc2C(F)(F)F)C2C=CCC12 (stereo not drawn) | n | x | x | n | n | x | x | x
O=C(NCc1ccco1)C1CCN(c2ccc(S(=O)(=O)N3CCOCC3)cc2[N+](=O)[O-])CC1 | n | n | n | 71[inhibitor] | n | n | n | n
CC(=O)NCc1ccc(S(=O)(=O)N/N=C/c2ccc(Br)cc2)cc1 | n | n | n | 139 | n | n | n | n
CC1(C)CC(O)C(C(O)c2cccc([N+](=O)[O-])c2)C(C)(C)N1 (stereo not drawn) | n | n | n | 148.0 | n | n | n | n
CCOC(=O)c1c(C)[nH]c(C(=O)COC(=O)CCSc2ccccc2)c1C | n | n | n | n | n | x | x | x
CCCCCCCCCCCCCC(=O)NO | x | n | n | x | x | x | x | x
CCN(CC)CCn1c(SCC(=O)Nc2ccc(F)cc2)nc2c(sc3ccccc32)c1=O | n | x | x | n | n | x | x | x
CC(C)NC(=O)N(C)C[C@@H]1Oc2c(NC(=O)C3CCOCC3)cccc2C(=O)N([C@@H](C)CO)C[C@H]1C | x | n | n | x | x | x | x | x
O=C(NS(=O)(=O)Oc1ccc(Cl)cc1)OC[C@@H]1CCCN2CCCC[C@H]12 | n | n | n | 149.0 | n | n | n | n
CCOC(=O)c1ccc(Nc2cc(C)nc3ncnn23)cc1 | n | n | n | n | n | x | x | x
CC(=O)Nc1nc(-c2ccccc2)c(-c2ccccc2)o1 | n | n | n | n | n | x | x | x
CCC12CC3CC(C1)CC(C(=O)NNC(N)=O)(C3)C2 | n | n | n | 128 | n | n | n | n
CCOc1cc(N2CCOCC2)c(OCC)cc1NC(=O)c1ccc(OCc2c(C)noc2C)c(OC)c1 | n | n | n | 131 | n | n | n | n
Cc1ccc(OCCC(=O)Nc2ccc(F)c(Cl)c2)cc1 | 223 | n | n | n | n | n | n | n
CCCCNC(=O)C1(C)CCCCN1C(=O)c1c(Cl)cccc1Cl (stereo not drawn) | x | n | n | x | x | x | x | x
CCCCCCCCSc1nnc2[nH]c(=O)cc(N)n12 | n | n | n | n | n | x | x | x
Nc1nc(N)c2cc(S(=O)(=O)c3ccc4ccccc4c3)ccc2n1 | x | n | n | x | x | x | x | x
c1ccc(CN2CCN(c3nc(NCc4ccco4)c4ccccc4n3)CC2)cc1 | 168 | n | n | n | n | n | n | n

Source: PubChem (several laboratories)
